The results in this text go back to PubChem BioAssay (NCI).

The panel holds about 83,000 compounds, 20% with a hit somewhere; the sample as a whole holds those more often.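 Testing used 96-well plates and a 48-hour single-concentration exposure. Example: -40 means 40% of the starting cells died.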 Unmarked numbers belong to inactive results. The source made the active and inactive calls.

The assay relates to TK-10 renal. In words: NCI-60 one-dose screen, 48 h (100 = growth as untreated, 0 = no growth, -100 = all killed). Conditions: 10 µM unless noted. The protocol:
Growth inhibition of the TK-10 human tumor cell line is measured as a screen for anti-cancer activity. Cells are grown in 96 well plates and exposed to the test compound for 48 hours. Compounds are tested at a single concentration, which is 10^-5 M for most compounds. The reported endpoint is percent growth (GI% or GIPRCNT), where numbers from 0 - 100% represent growth inhibition, and numbers from -100% - 0 represent cell death. For example, a value of 40 represents 60% growth inhibition. A value of 0 means no net growth occurred over the course of the experiment. A value of -40 indicates 40% of cells at the beginning of the experiment died by the end of the experiment. A value of -100 means all cells are dead at the end of the experiment.
NCI-60 Human Tumor Cell Lines Screen was performed using the standard one-dose NCI protocol, which is described in more detail at https://dtp.cancer.gov/discovery_development/nci-60/default.htm.
Compounds with GIPRCNT values below 10 were considered active. Activity score was based on GIPRCNT using the following formula: […]
Score is 0 for GIPRCNT values of 100 or above, 50 for GIPRCNT values of 0, and 100 for GIPRCNT values of -100.
For the molecule `COc1cc(CC(=O)c2ccc(O)c(OC)c2)ccc1O`, the growth was 102%.
Under `COc1ccc(N2CCN(c3ccc(NC4=C(Cl)C(=O)c5ncccc5C4=O)cc3)CC2)cc1` stands 74.8%; under `COc1cc(C2C3=C(COC3=O)N(CCO)c3cc4c(cc32)OCO4)cc(OC)c1OC` (stereo not given), 54.4%.
For `COc1cc(/C=C\c2cc(OC)c(OC)c(OC)c2)cc(N)c1OC`, the growth was 95.9%.
For `CNC(=O)c1cccc(Cn2nc(C)c(NC(=O)c3ccc(COc4ccc(C(F)(F)F)cc4C)cc3)c2C)c1`, the growth was 55.5%.
Under `O=C1Nc2cc(-c3ccc(NC(=O)c4ccccc4)cc3)ccc2/C1=C/c1ccc[nH]1` stands 113%; under `COc1cc(OC)cc(C(=O)C[n+]2cccc3cc[nH]c32)c1`, 118%; under `CCOC(=O)[C@@H](C)C[C@H](Cc1ccccc1)NC(=O)c1csc([C@@H](C[C@H](C(C)C)N(C)C(=O)[C@@H](NC(=O)[C@H]2C[C@H](O[Si](C)(C)C(C)(C)C)CCN2C)C(C)C)OC(C)=O)n1`, 12.1% [9.25 µM].
Under `N#CC1C(C#N)C2c3ccccc3C=CN2C1C(=O)c1ccc(Br)cc1` (stereo not given) stands 111%.
On to `CCN1C(=O)/C(=C/C(=O)OC)S/C1=N\NC(=O)c1cc2ccc1/C=C\c1ccc(cc1)/C=C\2`, for which the growth was 93.5%.
Under `O=c1c2c(c(=O)n1O)c1c3ccc[nH]c3nc1c1nc3[nH]cccc3c12` stands 117%.
Consider `CCCCNC(=O)Oc1ccc(/C(=C(\C)c2ccccc2)c2ccc(OCCN3CCCCC3)cc2)cc1`, for which the growth is 85.3%.
Next, `O=C(Cc1ccc(/C=C/C(=O)c2ncc[nH]2)cc1)Nc1ccc(Cl)cc1`: 59.8%.
Turning to `Cc1nc2sccn2c1-c1cn2ccsc2n1`, the growth is 103%.
Under `CC(C)(C)c1cc(C=O)cc(C(C)(C)C)c1O` stands 93.2%.
Turning to `COc1ccc(C(C)=O)c(OC)c1`, the growth is 99.5%.
Next, `COc1ccc(Cc2cnc(NC(=O)c3ccc4c(c3)OCCO4)s2)cc1`: 41%.
For the molecule `CCCCCCNC(=O)Oc1ccc(/C(=C(\C)c2ccccc2)c2ccc(OCCCN(C)C)cc2)cc1`, the growth is 91.2%.
Under `O=C1c2cccc3c(-c4ccc5c(c4)ncn5C4CCCCC4)ccc(c23)C(=O)N1c1nc2ccccc2s1` stands 99.6%; under `COc1ccc(/C=N/NC(=O)c2cnn3c2NC(c2ccccc2)C3)cc1OC` (stereo not given), 75.6%; under `N#Cc1c(NC(=O)NCc2ccccc2)sc2c1CCCC2`, 49.1%.
On to `C=C1C(=O)O[C@H]2[C@H]1CC/C(CNS(=O)(=O)c1cccc3ccccc13)=C\CC[C@@]1(C)O[C@@H]21`, for which the growth was 8.61% (active).
Under `Cc1nc2sccn2c1-c1nc2sccn2c1/C=C1/C(=O)Nc2ccccc21` stands 70.9%; under `O=S(=O)(NCCCNc1nccc(-c2c(-c3cccc(O)c3)nc3occn23)n1)c1ccc(Cl)cc1`, 143%.
Under `O=C1Nc2cc(-c3ccc(NS(=O)(=O)c4ccccc4)cc3)ccc2/C1=C/c1ccc[nH]1` stands 68.9%; under `c1ccc2c(-c3c[nH]c4ccccc34)c3c(cc2c1)[nH]c1ccccc13`, 94.1%; under `O=C(/C=C/c1c(-c2ccc(Cl)cc2)nn(-c2ccccc2)c1C(F)(F)F)c1ccc(Cl)cc1`, 118%.
Next, `N#Cc1c(NC(=O)NCc2ccccc2)sc2c1CCCCC2`: 41.1%.
Consider `CC(C)(C)c1ccc(NS(=O)(=O)c2ccc3nc(NC(=O)c4cnccn4)[nH]c3c2)cc1`, for which the growth is 57.4%.
Under `COc1ccc(/C=C/c2nc(Nc3ccc(Cl)cc3)c3ccccc3n2)cc1` stands 70.8%.
Next, `Cc1cccc(C)c1N=c1oc2ccc(Cl)cc2nc1-c1ccccc1O`: 101%.
Consider `COc1cc(NCCCCCNC(C)(C)C)c2ncccc2c1`, for which the growth was 95.7%.
`CCNC(=O)Oc1ccc(/C(=C(\C)c2ccccc2)c2ccc(OCCN(CC)CC)cc2)cc1`: the growth is 95.6%.
Under `O=C(Cn1c[n+](CC(=O)c2ccc([N+](=O)[O-])cc2)c2ccccc21)Nc1cccc2cccnc12` stands 114%; under `CN1CCN(C(=O)[C@]23CCC(C)(C)C[C@H]2C2=CC[C@@H]4[C@@]5(C)C/C(=C/c6ccncc6)C(=O)C(C)(C)[C@@H]5CC[C@@]4(C)[C@]2(C)CC3)CC1`, 77.1%.
Next, `NS(=O)(=O)c1ccc(Cn2c(SCC(=O)N/N=C/c3ccccc3O)nc3ccccc3c2=O)cc1`: 53.8%; `CCOC(=O)c1nc2c3ccccc3ccn2c1C(=O)OCC`: 102%; `Cc1ccc(C(=O)/C(=C\c2ccc([N+](=O)[O-])cc2)S(=O)Cc2ccc(F)cc2)cc1` (stereo not given): 17.6%.
Under `CCCCCN1C=C/C(=C\C(=O)N(C)c2ccccc2Br)c2ccccc21` stands 99.7%; under `C=C(C)[C@@H]1CC[C@]2(C(=O)N3CCN(C)CC3)CC[C@]3(C)[C@H](CC[C@@H]4[C@@]5(C)CC[C@H](O)C(C)(C)[C@@H]5CC[C@]43C)[C@@H]12`, -93.3% (active).
